# Laboratory results reported in the supplement of paper PMC8975748.
# Where a name gives a salt, the structure may show the parent alone.
# Tested on: Saccharomyces cerevisiae BY4741 SeMeCo community
# Assay: z-score of subpopulation abundance vs DMSO median, subpopulation auxotrophic for HLU; higher = larger share of this subpopulation than in DMSO controls
# Conditions: 10 µM; 24 h; SM minimal medium; subpopulation (auxotrophy): HLU
# Summary of the method: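 Automated confocal microscopy of paraformaldehyde-fixed cells was used to follow a Saccharomyces cerevisiae BY4741 community carrying four plasmids, each restoring one auxotrophy and encoding a distinct fluorescent protein. The community was pre-grown overnight to OD600 1.0, diluted to 0.3, and added at 70 µl to 384-well plates acoustically predosed with library drugs (10 µM final) for 24 h of growth in minimal SM medium. Single-auxotroph fluorescent strains set thresholds and autofluorescence correction, and each subpopulation's abundance was scored as a z-score against the vehicle-well median.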
row,Compound,z-score of subpopulation abundance
1,O=C(Cn1cnnn1)N[C@@H]1C(=O)N2C(C(=O)O)=C(CSc3nncs3)CS[C@H]12 [Ceftezole],-0.25
2,O=C(NCCN1CCOCC1)c1ccc(Cl)cc1,0.17
3,C=C[C@]1(C)C[C@@H](OC(=O)CSC(C)(C)CNC(=O)[C@H](N)C(C)C)[C@]2(C)[C@H](C)CC[C@]3(CCC(=O)[C@H]32)[C@@H](C)[C@@H]1O [Valnemulin HCl],1.01
4,CN1CCN(CCCN2c3ccccc3Sc3ccc(C(F)(F)F)cc32)CC1 [Trifluoperazine 2HCl],-0.24
5,CCCCCCCCN=c1ccn(CCCCCCCCCCn2ccc(=NCCCCCCCC)cc2)cc1 [Octenidine Dihydrochloride],5.94
6,CC1(C)S[C@@H]2[C@H](NC(=O)Cc3ccccc3)C(=O)N2[C@H]1C(=O)O [Penicillin G Sodium],-0.18
7,CC(C)[C@H]1CC[C@H](C(=O)N[C@H](Cc2ccccc2)C(=O)O)CC1 [Nateglinide],-0.32
8,Nc1ccc(S(=O)(=O)NC(=O)c2ccccc2)cc1 [Sulfabenzamide],0.61
9,COc1ccc(C(=O)NCc2ccc(OCCN(C)C)cc2)cc1OC [Itopride hydrochloride],0.07
10,COc1ccc(-c2nc3cc(C4=NNC(=O)CC4C)ccc3[nH]2)cc1 (centres undefined) [Pimobendan],1.42
11,CC(C)N1CCN(c2ccc(OCC3COC(Cn4cncn4)(c4ccc(Cl)cc4Cl)O3)cc2)CC1 (centres undefined) [Terconazole],-0.59
12,COc1cc([C@@H]2c3cc4c(cc3[C@@H](O[C@@H]3O[C@@H]5CO[C@@H](c6cccs6)O[C@H]5[C@H](O)[C@H]3O)[C@H]3COC(=O)[C@H]23)OCO4)cc(OC)c1O [Teniposide],2.62
13,COc1ccc2c(c1)c(CC(=O)O)c(C)n2C(=O)c1ccc(Cl)cc1 [Indomethacin],-0.33
14,N[C@@H](CCC(=O)O)C(=O)O [(S)-Glutamic acid],-0.63
15,CC1(C)S[C@@H]2[C@H](NC(=O)Cc3ccccc3)C(=O)N2[C@H]1C(=O)O [Benzylpenicillin potassium],0.89
16,NC(=O)c1cnccn1 [Pyrazinamide],-0.7
17,Cc1nnc(NS(=O)(=O)c2ccc(N)cc2)s1 [Sulfamethizole],-1.06
18,CCC[C@@H]1C[C@@H](C(=O)N[C@@H]([C@H]2O[C@H](SC)[C@H](OP(=O)(O)O)[C@@H](O)[C@H]2O)[C@H](C)Cl)N(C)C1 [Clindamycin Phosphate],-0.85
19,CN[C@@H]1[C@H](O[C@H]2[C@H](O[C@H]3[C@H](O)[C@@H](O)[C@H](N=C(N)N)[C@@H](O)[C@@H]3N=C(N)N)O[C@@H](C)[C@]2(O)C=O)O[C@@H](CO)[C@H](O)[C@H]1O [Streptomycin sulfate],-0.4
20,O=c1[nH]cnc2c1ncn2[C@@H]1O[C@H](CO)[C@@H](O)[C@H]1O [Isoprinosine],-0.46

row,Compound,z-score of subpopulation abundance
1,C=C1c2cccc(O)c2C(O)=C2C(=O)[C@]3(O)C(O)=C(C(N)=O)C(=O)[C@@H](N(C)C)[C@@H]3[C@@H](O)[C@H]12 [Methacycline HCl],-0.87
2,COC(=O)C1=C(C)NC(C)=C(C(=O)OC)C1c1ccccc1[N+](=O)[O-] [Nifedipine],1.29
3,Nc1ccc(S(=O)(=O)c2ccc(N)cc2)cc1 [Dapson],0.22
4,NC(CO)(CO)CO [Trometamol],-0.13
5,C[C@]1(COc2ccc(N3CCC(Oc4ccc(OC(F)(F)F)cc4)CC3)cc2)Cn2cc([N+](=O)[O-])nc2O1 [Delamanid],0.12
6,Nc1nc(=O)[nH]cc1F [Flucytosine],1.33
7,CO[C@@H]1[C@@H](O[C@@H]2O[C@H](C)[C@@H](O[C@H]3C[C@@](C)(O)[C@@H](O)[C@H](C)O3)[C@H](N(C)C)[C@H]2O)[C@@H](CC=O)C[C@@H](C)[C@@H](O[C@H]2CC[C@H](N(C)C)[C@@H](C)O2)/C=C/C=C/C[C@@H](C)OC(=O)C[C@H]1OC(C)=O [Acetylspiramycin (ASPM)],1.65
8,C[C@]12CC[C@@H]3c4ccc(OS(=O)(=O)O)cc4CC[C@H]3[C@@H]1CCC2=O [Estropipate],-0.73
9,COc1ccnc(C[S+]([O-])c2nc3cc(-n4cccc4)ccc3[nH]2)c1C (centres undefined) [Ilaprazole sodium],2.72
10,CN1C[C@@H]2C[C@H]1CN2c1cc2c(cc1F)c(=O)c(C(=O)O)cn2C1CC1 [Danofloxacin Mesylate],0.21
11,c1ccc(-c2ccc(C(c3ccccc3)n3ccnc3)cc2)cc1 (centres undefined) [Bifonazole],0.9
12,CO/N=C(\C(=O)N[C@@H]1C(=O)N2C(C(=O)O)=CCS[C@H]12)c1csc(N)n1 [Ceftizoxime],-1.12
13,CN(C)[C@@H]1C(=O)C(C(N)=O)=C(O)[C@@]2(O)C(=O)C3=C(O)c4c(O)ccc(Cl)c4[C@@H](O)[C@H]3C[C@@H]12 [Demeclocycline HCl],-0.4
14,C#C[C@]1(O)CC[C@H]2[C@@H]3CCC4=Cc5oncc5C[C@]4(C)[C@H]3CC[C@@]21C [Danazol],-0.45
15,Nc1c(Br)cc(Br)cc1CN[C@H]1CC[C@H](O)CC1 [Ambroxol HCl],-0.39
16,CCOC(=O)c1ccc(N)cc1 [Benzocaine],-0.97
17,O=C1c2c(O)ccc(O)c2C(=O)c2c(NCCNCCO)ccc(NCCNCCO)c21 [Mitoxantrone 2HCl],54.8
18,c1ccc2[nH]c(-c3cscn3)nc2c1 [Thiabendazole],-0.4
19,C[C@@H](O)[C@H]1C(=O)N2C(C(=O)[O-])=C(SC3Cn4cnc[n+]4C3)[C@H](C)[C@H]12 (some centres undefined) [Biapenem],-1.25
